The record followed here is paper PMC4336329 (PLoS ONE, 2015).

Out of some 310,000 compounds screened, about 14,000 (4.5%) showed an effect of 50% or more. The effect is printed as a negative number. The full list was thinned out, with strong results kept by preference.
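Also: peak tail current of the secondary pulse compared with the same well before compound.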

Chain of human ether-à-go-go-related gene (hERG) potassium channel (Q12809 whole entry, looked up): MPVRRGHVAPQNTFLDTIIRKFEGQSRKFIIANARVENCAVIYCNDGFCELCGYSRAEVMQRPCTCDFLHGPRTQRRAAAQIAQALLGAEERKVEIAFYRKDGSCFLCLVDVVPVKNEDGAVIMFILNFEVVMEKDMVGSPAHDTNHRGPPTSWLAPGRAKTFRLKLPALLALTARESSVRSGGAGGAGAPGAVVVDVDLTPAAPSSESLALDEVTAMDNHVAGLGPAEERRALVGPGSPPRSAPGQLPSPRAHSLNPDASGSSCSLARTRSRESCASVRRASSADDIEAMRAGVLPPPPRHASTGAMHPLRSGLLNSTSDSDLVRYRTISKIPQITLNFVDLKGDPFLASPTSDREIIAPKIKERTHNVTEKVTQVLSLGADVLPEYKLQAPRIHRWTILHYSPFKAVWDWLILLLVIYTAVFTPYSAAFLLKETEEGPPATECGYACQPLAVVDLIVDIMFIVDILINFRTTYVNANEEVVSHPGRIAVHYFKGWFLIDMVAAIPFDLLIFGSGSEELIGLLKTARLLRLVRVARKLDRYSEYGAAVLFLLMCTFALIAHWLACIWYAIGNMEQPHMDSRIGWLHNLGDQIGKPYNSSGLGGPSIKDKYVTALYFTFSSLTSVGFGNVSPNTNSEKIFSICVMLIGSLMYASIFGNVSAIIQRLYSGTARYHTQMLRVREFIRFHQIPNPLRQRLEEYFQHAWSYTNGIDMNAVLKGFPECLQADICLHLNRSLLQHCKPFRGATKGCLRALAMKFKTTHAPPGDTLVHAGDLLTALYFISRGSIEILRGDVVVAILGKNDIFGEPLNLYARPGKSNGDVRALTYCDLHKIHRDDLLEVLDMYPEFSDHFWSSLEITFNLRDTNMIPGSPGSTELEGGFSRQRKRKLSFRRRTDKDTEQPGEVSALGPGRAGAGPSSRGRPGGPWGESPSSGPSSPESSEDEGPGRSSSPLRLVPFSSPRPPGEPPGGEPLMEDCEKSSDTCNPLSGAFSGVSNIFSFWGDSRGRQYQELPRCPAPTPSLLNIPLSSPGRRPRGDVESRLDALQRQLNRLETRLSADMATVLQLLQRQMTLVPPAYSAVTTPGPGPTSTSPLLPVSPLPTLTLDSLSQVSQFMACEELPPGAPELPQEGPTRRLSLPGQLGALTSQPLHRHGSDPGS

The assay has as its target human ether-à-go-go-related gene (hERG) potassium channel (human, UniProt Q12809). Nature of the assay: primary screen, population patch clamp on CHO cells stably expressing hERG; higher = less effect of the substance.
Turning to `Cl.O=C(OCCN1CCCCC1)c1cccc(Cl)c1`, the “hERG current change (%, negative = inhibition) at 10uM” value is given as -30.6%.

Turning to `c1ccc(-c2noc(C3CCC3)n2)nc1`, the “hERG current change (%, negative = inhibition) at 10uM” value is 4.59%.

Turning to `COc1ccc(N2C(=O)C(CN3CCCCC3)C2c2ccccc2)cc1` (stereo not drawn), the “hERG current change (%, negative = inhibition) at 10uM” value is reported as -12%.

For `O=C(c1ccc(Cl)cc1)C1CCCN(Cc2ccon2)C1` (stereo not drawn), the “hERG current change (%, negative = inhibition) at 10uM” value was -18%.

For the compound `CN1CCN(c2ccccc2NC(=O)Cc2ccc(Cl)cc2)CC1`, the “hERG current change (%, negative = inhibition) at 10uM” value is recorded as -73.4%.

As for `COCC(=O)Nc1cc(=O)n(C)c(=O)n1C`, the “hERG current change (%, negative = inhibition) at 10uM” value is given as 4.94%.

For the compound `CC(=O)N/C(=C/c1ccc2c(c1)OCO2)C(=O)NCCCO`, the “hERG current change (%, negative = inhibition) at 10uM” value is on record as 23.3%.

For `CCN(CC)CCSc1nnc2c3cc(C)ccc3n(Cc3ccccc3)c2n1`, the “hERG current change (%, negative = inhibition) at 10uM” value is -79.1%.

`CC(C)(C)c1ccc(NC(=O)N2CCN(c3ccc([N+](=O)[O-])cn3)CC2)cc1`: the “hERG current change (%, negative = inhibition) at 10uM” value is -9.81%.

For `Cc1cc(C)cc(C(=O)NCCCc2ccccc2)c1`, the “hERG current change (%, negative = inhibition) at 10uM” value was -4.26%.

For the compound `O=C(CN1CCOCC1)N/N=C/c1ccco1`, the “hERG current change (%, negative = inhibition) at 10uM” value is given as 17.1%.

`CN(C)/C=C/C(=O)c1ccn(S(=O)(=O)c2ccccc2)c1`: the “hERG current change (%, negative = inhibition) at 10uM” value is recorded as 23.6%.

Regarding `CCOc1cc2[nH]c(=O)n(Cc3ccc(C(=O)NCCCN4CCCC4=O)cc3)c(=O)c2cc1OCC`, the “hERG current change (%, negative = inhibition) at 10uM” value is 16.2%.

For the compound `CCN1CCN(c2nc(Nc3cccc(C)c3)nc(N)c2[N+](=O)[O-])CC1`, the “hERG current change (%, negative = inhibition) at 10uM” value is given as -70.2%.

For the compound `CCc1ccc(O)c(CNCCNCc2cc(CC)ccc2O)c1`, the “hERG current change (%, negative = inhibition) at 10uM” value is given as -55.2%.

Regarding `O=S(=O)(NCCCSc1ccccc1)c1ccccc1F`, the “hERG current change (%, negative = inhibition) at 10uM” value is recorded as -79.6%.

Take `O=C(NC(=S)NNS(=O)(=O)c1ccc(Cl)cc1)c1cccnc1`: the “hERG current change (%, negative = inhibition) at 10uM” value is 18.6%.

`CCc1ccc(CNC(=O)CCC(=O)N2Cc3cccc(OC)c3Oc3ncccc32)cc1`: the “hERG current change (%, negative = inhibition) at 10uM” value was -75%.

With `COC(=O)c1cc(S(=O)(=O)N2CCN(c3ccccc3)CC2)c[nH]1`, the “hERG current change (%, negative = inhibition) at 10uM” value is listed as 7.6%.

Regarding `CC(CC(=O)Nc1ccc(F)cc1F)S(=O)(=O)c1ccc2c(c1)NC(=O)CO2` (stereo not drawn), the “hERG current change (%, negative = inhibition) at 10uM” value is -9%.

For the compound `Nc1nnc(CSCc2ccc(Cl)cc2Cl)s1`, the “hERG current change (%, negative = inhibition) at 10uM” value is on record as 0.235%.

Consider `CC1CCN(S(=O)(=O)c2ccc3ncn(CC(=O)N4CCN(C)CC4)c(=O)c3c2)CC1`, for which the “hERG current change (%, negative = inhibition) at 10uM” value stood at -16.3%.

For the compound `CCCCC1CC(/C(C)=N/NC(N)=O)OC1=O` (stereo not drawn), the “hERG current change (%, negative = inhibition) at 10uM” value was -6.35%.

For the compound `O=C(N/N=C/c1ccoc1)c1ccccc1Br`, the “hERG current change (%, negative = inhibition) at 10uM” value is on record as 16.9%.

As for `COc1ccc(NC(=S)N2CCN(C(=O)c3ccco3)CC2)cc1OC`, the “hERG current change (%, negative = inhibition) at 10uM” value is on record as 14.6%.

Take `Cn1c(=O)c2cc(S(=O)(=O)NCCC(=O)NCCC3=CCCCC3)ccc2n(C)c1=O`: the “hERG current change (%, negative = inhibition) at 10uM” value came out at -15.8%.

With `O=c1oc2cc(O)c(Cl)cc2c2ccccc12`, the “hERG current change (%, negative = inhibition) at 10uM” value is listed as 3.98%.

On to `COc1ccc(OCC(=O)N2CCN(S(=O)(=O)c3ccc(Cl)s3)CC2)cc1`, for which the “hERG current change (%, negative = inhibition) at 10uM” value is given as -0.573%.

Regarding `O=C(COc1coc(CN2CCN(c3ccccc3)CC2)cc1=O)NC1CCCC1`, the “hERG current change (%, negative = inhibition) at 10uM” value is reported as -13.6%.

In the case of `CCOC(=O)c1c(C)[nH]c(C)c1S(=O)(=O)NCc1cc(C)ccc1C`, the “hERG current change (%, negative = inhibition) at 10uM” value is listed as -6.49%.

`Cc1[nH]nc2c1C1(CCC3(CC1)OCCO3)C(C#N)=C(N)O2`: the “hERG current change (%, negative = inhibition) at 10uM” value was found to be -0.214%.

With `CC(C)N(Cc1nccn1C)C(=O)c1cc(COc2ccc(-n3cncn3)cc2)on1`, the “hERG current change (%, negative = inhibition) at 10uM” value was -51.5%.

As for `CN1CCN(CC(=O)Nc2c(C(=O)c3ccccc3)oc3ccccc23)CC1`, the “hERG current change (%, negative = inhibition) at 10uM” value is recorded as -78.9%.

As to `COc1ccc(S(=O)(=O)N2CCN(Cc3cccc(OC)c3)CC2)cc1`, the “hERG current change (%, negative = inhibition) at 10uM” value is listed as -28.6%.

`COc1ccc(OCC(=O)N2CCC(Cc3ccccc3)CC2)cc1`: the “hERG current change (%, negative = inhibition) at 10uM” value is recorded as -36%.

Turning to `COc1ccccc1C(=O)C1CCCN(Cc2ccc3c(c2)OCCO3)C1` (stereo not drawn), the “hERG current change (%, negative = inhibition) at 10uM” value is -40.5%.

In the case of `C=CCn1c(N)c(C(=O)NCc2cccnc2)sc1=S`, the “hERG current change (%, negative = inhibition) at 10uM” value is -35.1%.

`CN(C)c1ccc(/C=C/c2cccc[n+]2[O-])cc1`: the “hERG current change (%, negative = inhibition) at 10uM” value was 19.7%.

Regarding `Cc1ccc(S(=O)(=O)N2CCCCCC2)cc1C(=O)NCc1ccccn1`, the “hERG current change (%, negative = inhibition) at 10uM” value is on record as -14.8%.

As for `O=C(CCN1CCN(Cc2ccccc2)CC1)NNC(=O)Nc1cccc(Cl)c1`, the “hERG current change (%, negative = inhibition) at 10uM” value is -47%.

With `CC(=O)c1cn(-c2ccc(Cl)cc2)c(=O)n(Cc2ccc(Br)cc2)c1=O`, the “hERG current change (%, negative = inhibition) at 10uM” value is on record as -11.9%.

`O=C(NCc1cccnc1)Nc1cccc(F)c1`: the “hERG current change (%, negative = inhibition) at 10uM” value is 7.53%.
